In PubChem BioAssay (EPA / NIEHS):
Inconclusive results are not listed. The source made the active and inactive calls. The calls were made as follows, unless noted: active = hit-call score of the fitted dose curve at least 0.9, where 1 is the maximum; inactive = score below 0.9.

Assays:
[1] = target: Nuclear respiratory factor 1 (Homo sapiens) (UniProt Q16656); test: ATG_NRF1_CIS: Attagene CIS-FACTORIAL HepG2 Assay for human Nuclear Respiratory Factor 1 (NRF1) Orphan Gene (AID 2282987); settings: HepG2 NRF1 cis-element reporter, Attagene multiplex; actives raise or lower the signal
Sequence of Nuclear respiratory factor 1 (Homo sapiens) (Q16656 whole entry, looked up): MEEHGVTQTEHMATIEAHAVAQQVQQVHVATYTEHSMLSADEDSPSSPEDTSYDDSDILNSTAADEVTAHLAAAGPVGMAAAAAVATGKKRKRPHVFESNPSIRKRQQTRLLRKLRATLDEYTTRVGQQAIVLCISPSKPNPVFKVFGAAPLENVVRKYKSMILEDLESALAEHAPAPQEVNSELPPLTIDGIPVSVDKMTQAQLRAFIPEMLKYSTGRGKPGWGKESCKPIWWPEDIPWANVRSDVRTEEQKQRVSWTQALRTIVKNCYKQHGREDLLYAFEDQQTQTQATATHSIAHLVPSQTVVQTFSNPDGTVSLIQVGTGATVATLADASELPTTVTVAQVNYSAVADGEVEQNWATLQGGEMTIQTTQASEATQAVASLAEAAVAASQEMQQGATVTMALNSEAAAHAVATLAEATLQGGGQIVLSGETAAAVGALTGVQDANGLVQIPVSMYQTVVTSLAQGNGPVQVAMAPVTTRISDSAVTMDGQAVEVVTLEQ
Outline: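 Endogenous NRF1-driven reporter transcription measured in transiently transfected human HepG2 liver cells. Readout: reporter mRNA by RT-PCR and capillary electrophoresis with fluorescence detection, 24 h post-dosing. Gain or loss of signal fitted relative to DMSO baseline.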

[2] = target: Myc proto-oncogene protein (Homo sapiens) (UniProt P01106); test: ATG_Myc_CIS: Attagene CIS-FACTORIAL HepG2 Assay for human Myelocytomatosis (Myc) Proto-Oncogene Transcription Factor (AID 2282990); settings: HepG2, Attagene cis-reporter transcription factor activity; actives raise or lower the signal
Sequence of Myc proto-oncogene protein (Homo sapiens) (P01106 whole entry, looked up): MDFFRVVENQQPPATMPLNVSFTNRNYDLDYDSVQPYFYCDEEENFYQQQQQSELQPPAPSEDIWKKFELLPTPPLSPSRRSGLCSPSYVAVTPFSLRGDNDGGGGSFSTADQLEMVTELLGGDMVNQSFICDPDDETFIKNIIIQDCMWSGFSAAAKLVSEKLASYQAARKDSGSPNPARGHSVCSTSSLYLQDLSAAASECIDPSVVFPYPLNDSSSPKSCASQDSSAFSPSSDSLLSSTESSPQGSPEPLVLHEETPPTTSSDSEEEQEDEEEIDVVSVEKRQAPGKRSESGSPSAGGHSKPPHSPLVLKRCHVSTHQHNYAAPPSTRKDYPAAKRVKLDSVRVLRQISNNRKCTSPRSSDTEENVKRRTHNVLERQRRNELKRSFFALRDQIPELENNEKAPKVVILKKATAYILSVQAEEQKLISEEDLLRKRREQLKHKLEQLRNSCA
Outline: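 HepG2, transient MRTU transfection (cis promoters, endogenous TFs); 24 h dosing; TriZol RNA → oligo(dT) RT → PCR → 6-FAM primer extension → HpaI cut → CE. Bidirectional fit vs DMSO.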

[3] = ATG_NF_kB_CIS: Attagene CIS-FACTORIAL HepG2 Assay for human Nuclear Factor Kappa B (NF-kB) (AID 2282991); settings: HepG2 Attagene cis-factorial NF-kB reporter mRNA; actives raise or lower the signal
Outline: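 Read-out: reporter transcript levels quantified by RT-PCR plus capillary electrophoresis of 6-FAM-labelled, HpaI-cut fragments. Transfected HepG2 cells, 24 h compound exposure, endogenous NF-kB-driven cis element; gain or loss scored versus DMSO.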

[4] = ATG_NRF2_ARE_CIS: Attagene CIS-FACTORIAL HepG2 Assay for human Nuclear Factor Erythroid 2 Related Factor 2 (NFR2) response to Antioxidant Response Elements (ARE) (AID 2282992); settings: HepG2 Attagene ARE/NRF2 reporter, transcription factor activity; actives raise or lower the signal
Outline: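 Cis-factorial assay: transfected HepG2 reporter library, 24 h dosing, mRNA readout via RT-PCR/CE; DMSO-referenced bidirectional analysis.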

[5] = ATG_Oct_MLP_CIS: Attagene CIS-FACTORIAL HepG2 Assay for human Octamer-Binding Transcription Factor (Oct) (AID 2282993); settings: HepG2 Attagene cis-factorial Oct reporter, mRNA; actives raise or lower the signal
Outline: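 Read-out: reporter mRNA via RT-PCR plus capillary electrophoresis of 6-FAM-labelled fragments. Transiently transfected HepG2, 24 h exposure, endogenous TF activity on cis elements. Gain or loss of signal fitted relative to DMSO.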

[6] = target: Cellular tumor antigen p53 (Homo sapiens) (UniProt P04637); test: ATG_p53_CIS: Attagene CIS-FACTORIAL HepG2 Assay for human p53 Transcription Factor (AID 2282994); settings: HepG2 p53 cis-element reporter, Attagene mRNA; actives raise or lower the signal
Sequence of Cellular tumor antigen p53 (Homo sapiens) (P04637 whole entry, looked up): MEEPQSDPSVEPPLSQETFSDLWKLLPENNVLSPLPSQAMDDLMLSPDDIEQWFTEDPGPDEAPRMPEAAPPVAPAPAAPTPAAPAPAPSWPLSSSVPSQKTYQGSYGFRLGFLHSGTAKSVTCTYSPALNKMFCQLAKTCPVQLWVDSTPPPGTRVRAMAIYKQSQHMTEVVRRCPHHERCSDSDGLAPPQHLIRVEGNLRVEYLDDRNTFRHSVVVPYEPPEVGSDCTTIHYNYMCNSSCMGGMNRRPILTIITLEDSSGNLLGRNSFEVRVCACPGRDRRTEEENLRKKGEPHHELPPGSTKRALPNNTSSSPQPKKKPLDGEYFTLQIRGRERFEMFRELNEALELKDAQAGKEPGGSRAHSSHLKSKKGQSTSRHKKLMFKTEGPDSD
Outline: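 Using HepG2 hepatoma cells carrying cis-acting multiplexed reporters, mRNA induction is detected after a 24 h exposure. Gain- and loss-of-signal responses are fitted relative to DMSO-treated cells.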

[7] = BSK_3C_TissueFactor: BioMAP Diversity Plus: 3C Assay for Tissue Factor Biomarker Activity (AID 2282997); settings: BioMAP 3C HUVEC, tissue factor biomarker readout; actives raise or lower the signal
Outline: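 HUVEC were treated 24 h, then surface tissue factor measured by ELISA and fitted bidirectionally against DMSO. Parallel SRB total-protein staining assessed overt cytotoxicity at the same time point.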

[8] = BSK_3C_uPAR: BioMAP Diversity Plus: 3C Assay for Urokinase-type plasminogen activator receptor (uPAR) Biomarker Activity (AID 2282998); settings: BioMAP 3C HUVEC, uPAR biomarker ELISA; actives raise or lower the signal
Outline: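 HUVEC primary cells; 24 h post-dose; uPAR by ELISA; gain or loss of signal fitted bidirectionally vs DMSO baseline.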

[9] = BSK_3C_VCAM1: BioMAP Diversity Plus: 3C Assay for Vascular cell adhesion molecule 1 (VCAM1) Biomarker Activity (AID 2282999); settings: BioMAP 3C HUVEC, VCAM1 ELISA, cytokine-stimulated; actives raise or lower the signal
Outline: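 Endothelial cells from human umbilical vein are treated with test chemical. At 24 h, VCAM-1 is measured by ELISA, and responses in either direction are fitted relative to DMSO.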

[10] = BSK_4H_Eotaxin3: BioMAP Diversity Plus: 4H Assay for Eotaxin 3 Biomarker Activity (AID 2283000); settings: primary human endothelial cells (HUVEC); actives raise or lower the signal;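 also: CCL26 protein level quantified by ELISA in parallel with SRB cytotoxicity check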
Outline: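 Eotaxin-3 (CCL26) levels were measured by ELISA in HUVEC primary cultures 24 h post-dosing. Gain or loss of signal was fitted in both directions, with DMSO serving as baseline and negative control.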

[11] = target: human Peroxisome Proliferator-activated Receptor alpha (PPARa), PPARA (gene 5465) (UniProt Q07869); test: ATG_PPARa_TRANS: Attagene TRANS-FACTORIAL HepG2 Assay for human Peroxisome Proliferator-activated Receptor alpha (PPARa) (AID 2283001; active = hit-call score of the fitted dose curve at least 0.9, where 1 is the maximum)
Sequence of human Peroxisome Proliferator-activated Receptor alpha (PPARa), PPARA (gene 5465) (Q07869 whole entry, looked up, the tested form may be a part): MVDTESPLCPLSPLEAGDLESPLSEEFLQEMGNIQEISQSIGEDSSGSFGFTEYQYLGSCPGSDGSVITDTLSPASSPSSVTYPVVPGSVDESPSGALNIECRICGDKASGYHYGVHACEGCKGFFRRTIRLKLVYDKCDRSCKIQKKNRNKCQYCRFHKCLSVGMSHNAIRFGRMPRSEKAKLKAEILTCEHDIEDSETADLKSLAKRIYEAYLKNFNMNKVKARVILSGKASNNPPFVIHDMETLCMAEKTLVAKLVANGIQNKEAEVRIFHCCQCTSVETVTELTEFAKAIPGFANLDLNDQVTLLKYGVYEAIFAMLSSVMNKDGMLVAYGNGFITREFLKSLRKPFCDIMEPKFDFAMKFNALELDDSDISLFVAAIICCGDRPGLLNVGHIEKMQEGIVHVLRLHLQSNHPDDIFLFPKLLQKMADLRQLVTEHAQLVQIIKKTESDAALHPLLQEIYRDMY
Outline: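 Read-out is fluorescence of reporter cDNA fragments resolved by capillary electrophoresis after RT-PCR. Human HepG2 liver cells carried transfected PPARa-Gal4 chimera and GAL4-UAS reporter units, treated 24 h; activity scored as increase over DMSO.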

[12] = target: human Peroxisome Proliferator-activated Receptor delta (PPARd), PPARD (gene 5467) (UniProt Q03181); test: ATG_PPARd_TRANS: Attagene TRANS-FACTORIAL HepG2 Assay for human Peroxisome Proliferator-activated Receptor delta (PPARd) (AID 2283002; active = hit-call score of the fitted dose curve at least 0.9, where 1 is the maximum)
Sequence of human Peroxisome Proliferator-activated Receptor delta (PPARd), PPARD (gene 5467) (Q03181 whole entry, looked up, the tested form may be a part): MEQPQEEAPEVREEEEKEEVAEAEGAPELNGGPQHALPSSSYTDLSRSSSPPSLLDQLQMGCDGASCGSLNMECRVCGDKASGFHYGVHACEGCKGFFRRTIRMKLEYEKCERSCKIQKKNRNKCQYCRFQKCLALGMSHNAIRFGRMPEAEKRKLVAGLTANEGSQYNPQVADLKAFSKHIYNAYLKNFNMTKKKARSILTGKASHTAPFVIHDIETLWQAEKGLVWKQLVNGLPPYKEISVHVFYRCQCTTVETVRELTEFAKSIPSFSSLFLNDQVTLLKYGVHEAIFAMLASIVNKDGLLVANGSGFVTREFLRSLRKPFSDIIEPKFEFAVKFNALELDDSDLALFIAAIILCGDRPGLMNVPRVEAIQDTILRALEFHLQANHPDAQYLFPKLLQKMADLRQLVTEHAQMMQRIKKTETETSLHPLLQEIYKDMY
Outline: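 Transient HepG2 transfection (multiple GAL4-UAS RTUs, chimeric receptor-Gal4); 24 h dosing; total RNA → oligo(dT) RT → PCR → 6-FAM primer extension → HpaI cut → CE. Positive direction vs DMSO.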

[13] = read-out: Intercellular Adhesion Molecule 1 (ICAM1), ICAM1 (gene 3383); test: BSK_3C_ICAM1: BioMAP Diversity Plus: 3C Assay for Intercellular Adhesion Molecule 1 (ICAM1) Biomarker Activity (AID 2283003); settings: primary human endothelial cells (HUVEC); actives raise or lower the signal
Outline: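 HUVEC primary cells stimulated under 3C conditions; ICAM1 measured by ELISA 24 h after compound dosing. Curves fitted bidirectionally against the DMSO baseline. Overt cytotoxicity checked by SRB staining of parallel cultures.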

[14] = BSK_3C_Proliferation: Cell Proliferation Assessment in the BioMAP Diversity Plus: 3C Assay (AID 2283006); settings: primary human endothelial cells (HUVEC);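 as to AC50: potency may reflect either rise or fall in cell number versus DMSO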
Outline: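 Subconfluent HUVEC (3C system) cultured with chemical; relative cell number read at 48 h by sulforhodamine B total-protein staining (0.1% SRB after 10% TCA fixation, 560 nm). Bidirectional fit relative to DMSO.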

[15] = target: Peroxisome proliferator-activated receptor gamma (Homo sapiens) (UniProt P37231); test: ATG_PPARg_TRANS: Attagene TRANS-FACTORIAL HepG2 Assay for human Peroxisome Proliferator-activated Receptor-gamma (PPARg) (AID 2283007; active = hit-call score of the fitted dose curve at least 0.9, where 1 is the maximum)
Sequence of Peroxisome proliferator-activated receptor gamma (Homo sapiens) (P37231 whole entry, looked up, the tested form may be a part): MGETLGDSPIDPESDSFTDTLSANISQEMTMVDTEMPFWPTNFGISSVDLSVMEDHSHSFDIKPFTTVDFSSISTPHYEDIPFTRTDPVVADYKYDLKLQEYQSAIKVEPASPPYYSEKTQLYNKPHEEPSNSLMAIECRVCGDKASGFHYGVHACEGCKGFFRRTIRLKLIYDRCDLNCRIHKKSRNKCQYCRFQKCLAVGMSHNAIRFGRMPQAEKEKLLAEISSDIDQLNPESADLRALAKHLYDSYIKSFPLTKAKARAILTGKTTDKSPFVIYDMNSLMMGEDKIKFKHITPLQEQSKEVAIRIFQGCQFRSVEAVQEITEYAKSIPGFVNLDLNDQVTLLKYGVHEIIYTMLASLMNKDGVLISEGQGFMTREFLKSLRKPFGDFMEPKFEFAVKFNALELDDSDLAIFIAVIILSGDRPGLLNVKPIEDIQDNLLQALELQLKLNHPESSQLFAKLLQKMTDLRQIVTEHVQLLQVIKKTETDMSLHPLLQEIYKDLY
Outline: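 Read-out: reporter mRNA induction, detected by fluorescence after RT-PCR and capillary electrophoresis. Transiently transfected human HepG2 liver cells carrying a chimeric NR-Gal4 construct were dosed for 24 h; activity was fitted upward relative to DMSO.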

[16] = target: Nuclear receptor subfamily 1 group I member 2 (Homo sapiens) (UniProt O75469); test: ATG_PXR_TRANS: Attagene TRANS-FACTORIAL HepG2 Assay for human Pregnane X Receptor (PXR) (AID 2283008; active = hit-call score of the fitted dose curve at least 0.9, where 1 is the maximum)
Sequence of Nuclear receptor subfamily 1 group I member 2 (Homo sapiens) (O75469 whole entry, looked up, the tested form may be a part): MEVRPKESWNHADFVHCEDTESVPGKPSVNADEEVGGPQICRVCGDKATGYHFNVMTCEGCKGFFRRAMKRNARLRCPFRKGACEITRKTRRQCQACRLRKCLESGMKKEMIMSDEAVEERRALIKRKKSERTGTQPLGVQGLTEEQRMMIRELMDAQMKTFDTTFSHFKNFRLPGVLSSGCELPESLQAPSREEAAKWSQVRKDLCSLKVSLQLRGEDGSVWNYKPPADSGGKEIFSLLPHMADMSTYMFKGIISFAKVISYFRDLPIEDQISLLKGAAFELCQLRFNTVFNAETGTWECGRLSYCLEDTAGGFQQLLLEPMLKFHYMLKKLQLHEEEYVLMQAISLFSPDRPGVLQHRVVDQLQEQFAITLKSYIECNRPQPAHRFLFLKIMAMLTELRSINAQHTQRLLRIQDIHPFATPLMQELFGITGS
Outline: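 Fluorescence intensity of FAM-labelled, HpaI-digested reporter amplicons, separated by capillary electrophoresis, quantifies induction. HepG2 cells with PXR-Gal4 trans-reporter system were exposed 24 h; DMSO defines baseline.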

[17] = ATG_NFI_CIS: Attagene CIS-FACTORIAL HepG2 Assay for human Nuclear Factor I (NFI) (AID 2282989); settings: HepG2 cis-regulatory reporter, NFI response element transcription; actives raise or lower the signal
Outline: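 Read-out: reporter mRNA via RT-PCR plus capillary electrophoresis with fluorescence detection. Transiently transfected HepG2 (endogenous TF activity on cis promoters), 24 h compound exposure; gain or loss of signal fitted against DMSO.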

[18] = target: human Retinoic Acid Receptor beta (RARb), RARB (gene 5915) (UniProt P10826); test: ATG_RARb_TRANS: Attagene TRANS-FACTORIAL HepG2 Assay for human Retinoic Acid Receptor beta (AID 2283004; active = hit-call score of the fitted dose curve at least 0.9, where 1 is the maximum)
Sequence of human Retinoic Acid Receptor beta (RARb), RARB (gene 5915) (P10826 whole entry, looked up, the tested form may be a part): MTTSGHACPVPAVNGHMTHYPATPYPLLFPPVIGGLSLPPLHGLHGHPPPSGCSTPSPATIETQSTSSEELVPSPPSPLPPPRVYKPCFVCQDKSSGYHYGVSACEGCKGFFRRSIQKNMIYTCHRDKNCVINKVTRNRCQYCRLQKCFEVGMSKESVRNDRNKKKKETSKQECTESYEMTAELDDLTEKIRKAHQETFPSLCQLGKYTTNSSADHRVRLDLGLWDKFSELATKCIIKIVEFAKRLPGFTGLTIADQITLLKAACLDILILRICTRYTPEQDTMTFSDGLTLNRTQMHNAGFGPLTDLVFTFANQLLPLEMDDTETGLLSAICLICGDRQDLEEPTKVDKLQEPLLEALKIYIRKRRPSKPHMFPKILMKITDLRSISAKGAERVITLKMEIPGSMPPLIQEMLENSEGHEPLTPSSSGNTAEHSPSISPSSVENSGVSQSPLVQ
Outline: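 HepG2 cells were transiently transfected with GAL4-UAS reporter units that report activity of exogenous chimeric NR-Gal4 proteins, then exposed to compound for 24 h. Reporter mRNA was quantified by RT-PCR with capillary electrophoresis fluorescence, as gain of signal over DMSO.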

[19] = target: Retinoic acid receptor alpha (Homo sapiens) (UniProt P10276); test: ATG_RARa_TRANS: Attagene TRANS-FACTORIAL HepG2 Assay for human Retinoic Acid Receptor alpha (RARa) (AID 2283005; active = hit-call score of the fitted dose curve at least 0.9, where 1 is the maximum)
Sequence of Retinoic acid receptor alpha (Homo sapiens) (P10276 whole entry, looked up, the tested form may be a part): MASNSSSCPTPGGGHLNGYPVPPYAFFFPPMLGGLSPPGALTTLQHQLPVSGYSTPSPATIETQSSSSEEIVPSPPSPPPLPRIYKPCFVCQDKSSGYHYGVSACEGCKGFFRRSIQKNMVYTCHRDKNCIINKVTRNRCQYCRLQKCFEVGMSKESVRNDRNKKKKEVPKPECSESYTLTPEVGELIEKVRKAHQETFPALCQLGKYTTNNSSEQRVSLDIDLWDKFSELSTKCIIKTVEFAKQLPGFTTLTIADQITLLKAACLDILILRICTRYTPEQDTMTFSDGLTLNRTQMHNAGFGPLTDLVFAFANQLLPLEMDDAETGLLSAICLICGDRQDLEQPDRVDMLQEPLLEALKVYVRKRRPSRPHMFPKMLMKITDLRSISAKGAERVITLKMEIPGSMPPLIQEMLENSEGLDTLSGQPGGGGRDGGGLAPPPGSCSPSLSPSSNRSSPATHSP
Outline: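 Reporter transcripts, measured by RT-PCR with fluorescent labeling and capillary electrophoresis after 24 h dosing, reflect activity of an exogenous human RARa–GAL4 fusion in transiently transfected HepG2. Fitted for increase relative to DMSO.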

[20] = target: human Retinoic Acid Receptor gamma (RARg), RARG (gene 5916) (UniProt P13631); test: ATG_RARg_TRANS: Attagene TRANS-FACTORIAL HepG2 Assay for human Retinoic Acid Receptor gamma (RARg) (AID 2283009; active = hit-call score of the fitted dose curve at least 0.9, where 1 is the maximum)
Sequence of human Retinoic Acid Receptor gamma (RARg), RARG (gene 5916) (P13631 whole entry, looked up, the tested form may be a part): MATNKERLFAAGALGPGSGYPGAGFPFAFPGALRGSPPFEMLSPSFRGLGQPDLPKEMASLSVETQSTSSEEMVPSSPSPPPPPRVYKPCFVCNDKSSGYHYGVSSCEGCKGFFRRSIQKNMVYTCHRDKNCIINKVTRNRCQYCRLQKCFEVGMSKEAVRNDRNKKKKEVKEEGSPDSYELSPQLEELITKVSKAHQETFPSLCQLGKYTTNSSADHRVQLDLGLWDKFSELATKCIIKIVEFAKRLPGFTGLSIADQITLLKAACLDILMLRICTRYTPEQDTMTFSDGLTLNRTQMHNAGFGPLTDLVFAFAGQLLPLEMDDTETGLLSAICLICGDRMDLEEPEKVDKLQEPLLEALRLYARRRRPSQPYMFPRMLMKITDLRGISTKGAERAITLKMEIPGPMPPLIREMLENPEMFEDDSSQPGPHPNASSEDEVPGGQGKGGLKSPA
Outline: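 HepG2 transiently transfected with GAL4-UAS reporter units and chimeric NR-Gal4 constructs; 24 h compound exposure. Reporter mRNA quantified by RT-PCR, FAM labeling, HpaI digestion and capillary electrophoresis; gain-of-signal versus DMSO.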

Measured: AC50

CCCCCCCCCCCC(=O)OC
active: [14] 20 µM
not listed: [17] | [18] | [19] | [20]
inactive: all other assays above

CC(=O)OCCOCCOCCOC(C)=O
not listed: [3] | [11] | [12] | [16]
inactive: all other assays above

CN1CCCC1=O
not listed: [3] | [11] | [12] | [15]
inactive: all other assays above

Cc1ccc(C)c(O)c1C
not listed: [17] | [19]
inactive: all other assays above
